Laboratory results from PubChem BioAssay (Tox21).
Inconclusive results are not listed. The source made the active and inactive calls. Unless noted, the call rests on the fitted dose curve; in most records, active means well fitted curve in the direction sought with a large enough effect in the repeat runs; inconclusive means weak or mixed curves; inactive means no such curve, though single readings can be large; an effect the other way counts as inactive or inconclusive.

Assays:
[1] = qHTS assay to identify small molecule antagonists of the estrogen receptor alpha (ER-alpha) signaling pathway using the BG1 cell line in the presence of 0.1 nM 17-beta-estradiol - cell viability counter screen (AID 1259241); further: nearly all actives have a fitted effect of over 40% in size
Summary of the method: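 VM7Luc4E2 cells (endogenous ER-alpha, 4×ERE-luciferase), hormone-starved 5 days in charcoal-stripped FBS, were treated with compounds plus 0.1 nM 17beta-estradiol for 22 hr at 37C; viability read in same wells as CellTiter-Fluor live-cell protease fluorescence.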

[2] = qHTS assay to identify small molecule antagonists of the androgen receptor (AR) signaling pathway using the MDA cell line in the presence of 0.5 nM R1881 - cell viability counter screen (AID 1259242); further: nearly all actives have a fitted effect of over 45% in size
Summary of the method: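 qHTS format. MDA-kb2 (MMTV-luc, AR/GR responsive) + cpd + 0.5 nM R1881 final, 16 hr 37C/0% CO2 → CellTiter-Fluor 30 min → fluorescence intensity.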

[3] = qHTS assay to identify small molecule phospholipidosis (PLD) inducers (AID 1259344; active means well fitted curve in the direction sought with a large enough effect; an effect the other way counts as inactive or inconclusive)
Summary of the method: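 Read-out is LipidTOX Red fluorescence (ex 595/em 615) imaged in HepG2 cells after 24 h compound exposure at 37 C, with Hoechst nuclear counterstain (ex 352/em 461) allowing per-cell normalisation.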

[4] = qHTS assay to identify small molecule HDAC inhibitors (AID 1259364); further: potency means the concentration at half of the fitted maximal effect;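 further: wild-type HCT-116 cells with endogenous class I/II HDAC activity; nearly all actives have a fitted effect of over 45% in size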
Summary of the method: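 Quantitative high-throughput format: overnight-seeded HCT-116 cells got compounds for 2 hr at 37C; HDAC-Glo I/II reagent added, 30 min RT, luminescence measured.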

[5] = qHTS assay to identify small molecule HDAC inhibitors - cell viability counter screen (AID 1259365); further: series mostly up to about 92 µM; nearly all actives have a fitted effect of over 50% in size
Summary of the method: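 Wild-type HCT-116 cells were seeded at 1,500 per well, incubated overnight at 37 C, then exposed to compounds in DMSO for 2hr. Viability was read by CellTiter-Glo luminescence after 30min at room temperature.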

[6] = qHTS assay to identify small molecule agonists of the sonic hedgehog signaling (Shh) pathway - cell viability counter screen (AID 1259366); further: nearly all actives have a fitted effect of over 50% in size
Summary of the method: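 NIH/3T3-derived 3T3 Gli1-Luc cells (stable Gli1-responsive firefly luciferase reporter) were seeded, rested 4 hr at 37 C/5% CO2, then exposed to compounds in DMSO for 24 hr; viability was read by CellTiter-Fluor fluorescence in the same wells.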

[7] = qHTS assay to identify small molecule antagonists of the sonic hedgehog signaling (Shh) pathway - cell viability counter screen (AID 1259367); further: nearly all actives have a fitted effect of over 55% in size
Summary of the method: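 Fluorescence read-out (CellTiter-Fluor, 1 hr at 37C) taken after 23 hr compound treatment of 3T3 Gli1-Luc cells stimulated with conditioned medium. Cells were seeded at 2,000 per well and pre-incubated 4 hr.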

[8] = qHTS assay to identify small molecule agonists of the sonic hedgehog signaling (Shh) pathway (AID 1259368; calls by dose curve; further: series mostly up to about 92 µM; nearly all actives have a fitted effect of over 15% in size)
Summary of the method: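 Quantitative high-throughput format using a Gli1-driven firefly luciferase reporter line derived from NIH/3T3 cells. After a 24 hr compound treatment at 37 C and 5% CO2, luminescence reported Gli1 response element activity.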

[9] = qHTS assay to identify small molecule antagonists of the sonic hedgehog signaling (Shh) pathway (AID 1259369; calls by dose curve; further: nearly all actives have a fitted effect of over 45% in size)
Summary of the method: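 Stable Gli1-Luc reporter NIH/3T3 clone; quantitative HTS in stimulated mode with conditioned medium. Luminescence measured after 24hr compound treatment at 37 C.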

[10] = target: Estrogen receptor beta (Homo sapiens) (UniProt Q92731); test: qHTS assay to identify small molecule agonists of the estrogen receptor beta (ER-beta) signaling pathway (AID 1259377; active means well fitted activation curve with a large enough effect in the signal ratio in the repeat runs, not every such curve was filed as active; the % refers to the signal ratio)
Estrogen receptor beta (Homo sapiens), sequence (Q92731 whole entry, looked up): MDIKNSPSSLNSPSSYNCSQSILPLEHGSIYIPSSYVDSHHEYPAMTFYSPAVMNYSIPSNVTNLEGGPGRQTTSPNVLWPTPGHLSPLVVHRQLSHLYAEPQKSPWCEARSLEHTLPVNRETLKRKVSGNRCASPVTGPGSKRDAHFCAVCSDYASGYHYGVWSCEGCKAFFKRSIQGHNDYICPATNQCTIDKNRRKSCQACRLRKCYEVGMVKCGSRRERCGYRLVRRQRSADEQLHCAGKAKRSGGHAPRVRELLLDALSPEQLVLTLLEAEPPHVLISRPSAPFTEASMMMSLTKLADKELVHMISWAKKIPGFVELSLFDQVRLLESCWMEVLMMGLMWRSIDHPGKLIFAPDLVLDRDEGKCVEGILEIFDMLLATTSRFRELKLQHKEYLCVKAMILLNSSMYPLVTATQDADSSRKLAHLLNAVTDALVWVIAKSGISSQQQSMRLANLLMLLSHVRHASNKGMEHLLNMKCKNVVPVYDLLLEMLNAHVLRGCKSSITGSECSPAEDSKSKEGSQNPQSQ
Summary of the method: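 ER-beta-UAS-bla HEK293T (GripTite) cells carrying a UAS-driven beta-lactamase reporter, in medium with 2% charcoal-stripped FBS, were exposed to compounds for 16 hr at 37C; LiveBLAzer B/G FRET substrate was then added and fluorescence read after 2 hours at room temperature.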

[11] = target: Estrogen receptor beta (Homo sapiens) (UniProt Q92731); test: qHTS assay to identify small molecule antagonists of the estrogen receptor beta (ER-beta) signaling pathway (AID 1259378; active means well fitted inhibition curve with a large enough effect in the signal ratio in the repeat runs, not every such curve was filed as active; the % refers to the signal ratio)
Summary of the method: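 ER-beta-UAS-bla HEK293T cells in 2% charcoal-stripped FBS medium treated with compound plus 1nM final 17-beta-estradiol for 16 hr at 37C. Beta-lactamase reporter read by FRET substrate fluorescence after 2 hours at room temperature.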

[12] = qHTS assay to identify small molecule agonists of the estrogen receptor beta (ER-beta) signaling pathway - cell viability counter screen (AID 1259380); further: nearly all actives have a fitted effect of over 30% in size; further: potency means the concentration at half of the fitted maximal effect
Summary of the method: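 Steps: plate ER-beta-UAS-bla HEK293T cells, rest 6 hr; add compounds in DMSO; incubate 16 hr at 37C, 5% CO2; add FRET substrate 2 hr; add CellTiter-Glo, wait 30 min at room temperature; read luminescence.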

[13] = qHTS assay to identify small molecule antagonists of the estrogen receptor beta (ER-beta) signaling pathway - cell viability counter screen (AID 1259382); further: nearly all actives have a fitted effect of over 55% in size; further: potency means the concentration at half of the fitted maximal effect
Summary of the method: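 Viability is scored by CellTiter-Glo luminescence (30 min, room temperature) in ER-beta-UAS-bla HEK293T wells already read for reporter fluorescence. Compound exposure lasts 16 hr at 37C alongside 1nM 17-beta-estradiol in charcoal-stripped serum medium.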

[14] = target: Estrogen receptor (Homo sapiens) (UniProt P03372); test: qHTS assay to identify small molecule antagonists of the estrogen receptor alpha (ER-alpha) signaling pathway using the BG1 cell line in the presence of 0.1 nM 17-beta-estradiol (AID 1259244); further: nearly all actives have a fitted effect of over 50% in size
Estrogen receptor (Homo sapiens), sequence (P03372 whole entry, looked up): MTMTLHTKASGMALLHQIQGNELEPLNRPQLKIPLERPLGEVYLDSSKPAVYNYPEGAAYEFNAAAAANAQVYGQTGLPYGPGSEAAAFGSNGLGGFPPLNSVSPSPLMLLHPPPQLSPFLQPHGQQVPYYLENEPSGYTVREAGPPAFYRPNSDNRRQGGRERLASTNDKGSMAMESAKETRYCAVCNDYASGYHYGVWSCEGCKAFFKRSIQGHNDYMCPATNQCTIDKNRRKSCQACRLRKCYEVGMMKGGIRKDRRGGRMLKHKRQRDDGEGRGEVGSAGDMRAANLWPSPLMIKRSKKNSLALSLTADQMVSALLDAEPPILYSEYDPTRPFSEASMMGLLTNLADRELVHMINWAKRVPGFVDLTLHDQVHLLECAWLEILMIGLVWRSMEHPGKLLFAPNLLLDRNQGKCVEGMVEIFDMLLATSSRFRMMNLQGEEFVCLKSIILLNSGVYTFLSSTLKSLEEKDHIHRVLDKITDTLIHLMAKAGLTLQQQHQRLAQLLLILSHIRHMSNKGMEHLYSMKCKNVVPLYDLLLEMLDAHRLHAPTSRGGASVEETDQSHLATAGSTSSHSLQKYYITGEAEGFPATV
Summary of the method: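 Reporter is a stably transfected luciferase under four estrogen responsive elements in VM7Luc4E2 cells expressing native full-length ER-alpha; inhibition of 0.1 nM (final) 17beta-estradiol-driven signal over 22 h is read by luminescence.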

[15] = qHTS assay to identify small molecule agonists of the androgen receptor (AR) signaling pathway in the presence of an antagonist - cell viability counter screen (AID 1259379); further: nearly all actives have a fitted effect of over 25% in size; further: potency means the concentration at half of the fitted maximal effect
Summary of the method: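 Nilutamide-containing (3.0uM final) MDA-kb2 cultures, 3,000 cells/well, were treated with compounds across 15 concentrations. After 16 hr at 37C with no CO2, cell viability was determined by CellTiter-Fluor fluorescence in the luciferase assay wells.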

[16] = target: Estrogen receptor (Homo sapiens) (UniProt P03372); test: qHTS assay to identify small molecule agonists of the estrogen receptor alpha (ER-alpha) signaling pathway in the presence of an antagonist (AID 1259383; calls by dose curve; further: nearly all actives have a fitted effect of over 15% in size; further: potency means the concentration at half of the fitted maximal effect; on activation: top concentration of the series differs between compounds)
Summary of the method: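 Readout was ERE-driven luciferase luminescence in VM7Luc4E2 cells, which express full-length ER-alpha endogenously. Compounds were tested at 15 concentrations for 22hr alongside 10.0nM ICI-182,780 (final concentration).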

[17] = qHTS assay to identify small molecule agonists or antagonists of the thyroid stimulating hormone receptor (TSHR) signaling pathway - wild type cell line counter screen (AID 1259384; calls by dose curve)
Summary of the method: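 Wild-type Hek293 cells, 800/well, 18 h at 37C, then compound with Ro20-1724 for 30 min RT. cAMP by HTRF (cAMP-d2/anti-cAMP cryptate), 1 h RT, fluorescence read. 15 concentrations, triplicates.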

[18] = target: Androgen receptor (Homo sapiens) (UniProt P10275); test: qHTS assay to identify small molecule antagonists of the androgen receptor (AR) signaling pathway using the MDA cell line in the presence of 0.5 nM R1881 (AID 1259243); further: nearly all actives have a fitted effect of over 50% in size
Androgen receptor (Homo sapiens), sequence (P10275 whole entry, looked up): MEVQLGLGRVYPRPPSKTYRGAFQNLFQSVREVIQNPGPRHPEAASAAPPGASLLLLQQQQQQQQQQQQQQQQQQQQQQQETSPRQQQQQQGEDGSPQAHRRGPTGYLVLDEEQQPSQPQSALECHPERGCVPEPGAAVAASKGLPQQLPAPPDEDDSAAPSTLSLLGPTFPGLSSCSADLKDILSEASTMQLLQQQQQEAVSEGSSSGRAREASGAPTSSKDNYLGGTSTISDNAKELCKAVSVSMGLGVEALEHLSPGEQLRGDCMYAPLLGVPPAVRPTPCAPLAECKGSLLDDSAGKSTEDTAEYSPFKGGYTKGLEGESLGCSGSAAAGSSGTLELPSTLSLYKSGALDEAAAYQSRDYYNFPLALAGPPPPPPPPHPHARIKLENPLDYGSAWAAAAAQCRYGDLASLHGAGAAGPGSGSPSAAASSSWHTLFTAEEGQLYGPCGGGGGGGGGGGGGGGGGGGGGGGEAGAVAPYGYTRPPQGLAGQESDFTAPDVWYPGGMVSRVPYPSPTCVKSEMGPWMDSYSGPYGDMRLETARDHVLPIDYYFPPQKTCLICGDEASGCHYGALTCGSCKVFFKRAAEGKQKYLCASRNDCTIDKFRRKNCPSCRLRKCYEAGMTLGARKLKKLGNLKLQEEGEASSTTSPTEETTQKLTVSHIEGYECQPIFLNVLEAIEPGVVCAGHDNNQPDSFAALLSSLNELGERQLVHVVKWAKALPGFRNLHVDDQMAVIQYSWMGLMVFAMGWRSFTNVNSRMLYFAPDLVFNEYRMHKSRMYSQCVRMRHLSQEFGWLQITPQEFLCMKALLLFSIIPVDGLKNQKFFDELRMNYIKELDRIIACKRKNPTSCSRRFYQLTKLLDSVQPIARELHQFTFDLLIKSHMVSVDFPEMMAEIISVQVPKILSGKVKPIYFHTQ
Summary of the method: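 Antagonist mode quantitative HTS in MDA-kb2 MMTV-luciferase cells, agonist R1881 at 0.5 nM final, 16 hr exposure at 37C and 0% CO2, luminescent detection.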

[19] = target: Androgen receptor (Homo sapiens) (UniProt P10275); test: qHTS assay to identify small molecule agonists of the androgen receptor (AR) signaling pathway in the presence of an antagonist (AID 1259381; calls by dose curve; further: nearly all actives have a fitted effect of over 15% in size)
Summary of the method: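 Reporter-gene luminescence from MDA-kb2 cells exposed 16hr at 37C (0% CO2) to 15-point compound titrations with 3.0uM final nilutamide as AR antagonist.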

Measured: Potency

CCOC(C)OCC
not listed: [14] | [15] | [16] | [17] | [18] | [19]
inactive: all other assays above

CC(C)(C)c1ccc(CCC=O)cc1
not listed: [3] | [5] | [12] | [18] | [19]
inactive: all other assays above

C1=COCCC1
inactive: [2] | [14] | [4] | [5] | [6] | [7] | [8] | [9] | [15] | [13]

CC(COc1ccccc1)NC(C)C(O)c1ccc(O)cc1 (centres undefined)
not listed: [10] | [11] | [14] | [18] | [19]
inactive: all other assays above

O=C(Nc1ccc2c(c1)Cc1ccccc1-2)C(F)(F)F
not listed: [3] | [4] | [5] | [10] | [14] | [16] | [18] | [19]
inactive: all other assays above

C/C=C1\[C@H]2C=C(C)C[C@]1(N)c1ccc(=O)[nH]c1C2
not listed: [14] | [16] | [18] | [19]
inactive: all other assays above

C=CC(C)CCC=C(C)C (centres undefined)
not listed: [3] | [10] | [14] | [16] | [18] | [19]
inactive: all other assays above

OCC(O)c1ccccc1 (centres undefined)
inactive: [14] | [4] | [6] | [7] | [8] | [9] | [15] | [16] | [17]

CCCCCCCCCCCC(=O)OCC
not listed: [2] | [3] | [14] | [18] | [19]
inactive: all other assays above

CC(C)CC(C)(C)C
active: [12] 35.7 µM | [13] 31.8 µM
not listed: [3] | [10] | [11] | [15] | [18] | [19]
inactive: all other assays above

C=CC(=O)NC(C)(C)C
not listed: [1] | [2] | [3] | [10] | [11] | [18] | [19]
inactive: all other assays above

CCCCCCCCS
not listed: [3] | [14] | [15] | [17] | [18] | [19]
inactive: all other assays above

Clc1nc2ccccc2nc1Cl
active: [15] 24.6 µM
not listed: [2] | [3] | [18] | [19]
inactive: all other assays above

CC(C)NC(=O)c1ccccc1N
not listed: [2] | [3] | [10] | [11] | [15] | [16] | [18] | [19]
inactive: all other assays above

c1ccc(CCNc2nc(-c3ccccc3)cs2)cc1
active: [4] 2.98 µM | [16] 0.944 µM
not listed: [1] | [8] | [12] | [15] | [18] | [19]
inactive: all other assays above

CC(C)=CCC[C@H](C)CCO
not listed: [1] | [3] | [14] | [18] | [19]
inactive: all other assays above

C1CCN(CN2CCCCC2)CC1
not listed: [2] | [3] | [14] | [18] | [19]
inactive: all other assays above

CCCC(=O)OCc1ccccc1
not listed: [3] | [14] | [18] | [19]
inactive: all other assays above

O=C(O)c1ccc(O)c(O)c1
not listed: [1] | [3] | [14]
inactive: all other assays above
